Test results taken from PubChem BioAssay AID2810 (NMMLSC, 2010).
Among all 1,200 compounds or so, about 65 (5%) were called active.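 Rule for the calls: active = at either tested dose, response and 90th-percentile vesicle-stain brightness of CD8 cells under set limits and under 9% cells vesicle-bound; inactive = the rest.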 Many of the other results were omitted from the sample, so actives are more common in it than they were.

Test: modulators of CD8 T cell-vesicle binding, confirmation, cherry-picked primary hits, two concentrations (AID 2810);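 note: lower values mean blocking of vesicle binding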;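 for percent response (vesicle binding): ratio of mean FL2 vesicle stain of CD8+ cells to that row's control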
Conditions: 2C CD8+ T cell-vesicle binding, flow cytometry; for double positive events: CD8+/vesicle+ events
[1] = at 15.4 µM, stronger effect = lower value

SMILES	double positive events (at 7.7 µM)	double positive events [1]	percent response (vesicle binding) [1]	percent response (vesicle binding) (response, at 7.7 µM)
Cc1ccc(/C=N/Nc2ccc(F)cc2F)s1	17.7%	29.3%	280% (inactive)	159%
CC(C)(C)C(=O)Nc1ccc2c(c1)OCCOCCOc1cc(NC(=O)C(C)(C)C)ccc1OCCOCCO2	22.2%	25.5%	251% (inactive)	910%
CCOc1ccccc1NC(=O)c1ccc(F)c(S(=O)(=O)N2CCC3(CC2)OCCO3)c1	16.8%	14.7%	94.2% (inactive)	132%
S=c1sc2c(N3CCOCC3)ncnc2n1-c1ccccc1	9.4%	12.2%	206% (inactive)	355%
O=S(=O)(NN=C1CCCCCCC1)c1ccc(Br)cc1	13.7%	7.3%	144% (inactive)	120%
CCC(=O)NC(NC(=S)Nc1c(C)n(C)n(-c2ccccc2)c1=O)C(Cl)(Cl)Cl (configuration not stated)	16.1%	13.9%	129% (inactive)	201%
COc1cccc(C(=O)O[C@@H]2[C@H](Cc3ccccc3)NS(=O)(=O)[C@H]3C[C@@H]4C=C[C@]23O4)c1	30%	18.9%	180% (inactive)	197%
COc1ccc(S(=O)(=O)N2CCCC2C(=O)Nc2ccc(C(C)=O)cc2)cc1 (configuration not stated)	6.8%	18.3%	384% (inactive)	406%
O=C(O)C1CCC(Cn2c(SCc3cc(=O)n4cc(Cl)ccc4n3)nc3ccsc3c2=O)CC1 (configuration not stated)	29.3%	9%	76.3% (inactive)	339%
Cc1ccc(NC(=O)C2CCCO2)cc1[N+](=O)[O-] (configuration not stated)	25.5%	9.4%	161% (inactive)	161%
COc1ccc([C@H]2CC(=O)C=C(c3cccc(Cl)c3)C2)cc1	37.2%	4.7%	129% (inactive)	315%
Cc1ccc(S(=O)(=O)Nc2c3ccccc3nc(=O)n2-c2ccccc2)cc1	21.4%	7.9%	50.6% (active)	180%
Cc1cccc(Nc2nc(-c3ccccn3)cs2)n1	28.1%	5.2%	46.7% (active)	538%
CC(C)NC(=O)NC(=O)COC(=O)c1ccc(F)cc1F	29.2%	19.1%	385% (inactive)	423%
CCN(Cc1ccccc1)C(=O)c1ccc(C)c(S(=O)(=O)N2CCCCC2)c1	11.9%	30.2%	197% (inactive)	111%
O=C(Nc1nc(-c2ccccc2)cs1)c1ccc(N2CCOCC2)c([N+](=O)[O-])c1	8.4%	25.6%	552% (inactive)	78.4%
O=C(COc1ccccc1)NNC(=O)c1ccc(Cl)cc1	27.8%	8%	220% (inactive)	616%
Cc1c(NS(=O)(=O)CC23CCC(CC2=O)C3(C)C)c(=O)n(-c2ccccc2)n1C (configuration not stated)	14.2%	1.9%	37.7% (active)	260%
CCCc1nnc(NC(=O)CCC(=O)N2CCC(Cc3ccccc3)CC2)s1	11.7%	25.7%	200% (inactive)	291%
COc1ccccc1CNC(=O)C1CCC1	33.3%	24.2%	232% (inactive)	953%
O=C(N/N=C/c1cccc(OC(=O)c2ccccc2Cl)c1)c1cccnc1	25.8%	10%	87% (inactive)	350%
Cc1c2cccn2cc[n+]1C	16.6%	4.4%	29.6% (active)	159%
COc1ccc(-c2cccc3c2NC(=O)C3=O)cc1OC	7.8%	26.1%	427% (inactive)	305%

SMILES	double positive events (at 7.7 µM)	double positive events [1]	percent response (vesicle binding) [1]	percent response (vesicle binding) (response, at 7.7 µM)
CCc1ccc(OCc2cnc(Cl)s2)cc1	11.6%	16.5%	277% (inactive)	421%
CCCCCCCCn1c2c(c(=N)c3c1CCC3)CCCC2	1.8%	5.8%	46.9% (active)	54.6%
CCN(CC)CCNC(=O)CCCNC(=O)Cn1cnc2sc(C)c(C)c2c1=O	39.3%	4.7%	131% (inactive)	375%
CCC(C(=O)Nc1ccccc1)c1ccccc1 (configuration not stated)	6.9%	21.7%	199% (active)	59.2%
Cc1cc(C)c(C(=O)N2CCCC(N3CCN(c4ccc(F)cc4)CC3)C2)o1 (configuration not stated)	39.2%	14.9%	236% (inactive)	688%
COc1ccc(NC(=O)Nc2ccc(O)c3ccccc23)cc1	5.3%	10%	103% (active)	35.3%
O=C(OCCOc1cccc(Cl)c1)c1ccc(F)c(S(=O)(=O)N2CCOCC2)c1	24.5%	0.7%	42.7% (active)	333%
CCCCNC(=O)c1cnc2n(c1=O)CCS2	38.7%	14.7%	184% (inactive)	399%
COc1ccc([C@H]2CC(=O)C=C(c3ccc(OC)nc3)C2)cc1	14.2%	9.6%	212% (inactive)	129%
Cc1ccc(NC(=O)C2c3ccccc3Oc3ccccc32)c(C)c1	12.5%	28.2%	175% (inactive)	230%
C[N+]1(C)CC2([N+](=O)[O-])CC=C(Oc3ccccc3)C([N+](=O)[O-])(C2)C1 (configuration not stated)	28.9%	3.4%	49.5% (active)	485%
COc1ccccc1NC(=O)Cn1cnc2sc(C)c(S(=O)(=O)N3CCCCC3)c2c1=O	11.3%	5.5%	109% (inactive)	197%
CCOC(=O)C1CCCN(S(=O)(=O)c2ccc(F)c(C(=O)Nc3ccc(F)c(F)c3)c2)C1 (configuration not stated)	13.5%	23.8%	153% (inactive)	105%
CCOC(=O)N1CCN(Cc2nc(-c3ccc(C)cc3)no2)CC1	14.7%	4.6%	63% (inactive)	286%
O=C(Nc1nc2ccccc2n1CCN1CCOCC1)c1ccc(Cn2cc([N+](=O)[O-])cn2)o1	23.6%	23.8%	145% (inactive)	260%
CCCOc1ccc(N2C(=O)CC(N(O)c3ccccc3)C2=O)cc1 (configuration not stated)	17.3%	14.6%	158% (inactive)	254%
Cc1c(C(=O)N(C)Cc2ccccc2)oc2ccc(S(=O)(=O)N3CCCC3)cc12	25.6%	12.7%	191% (inactive)	229%
O=C(NCCN1CCN(c2ccccc2)CC1)c1cccc(Br)c1	24.2%	13.3%	252% (inactive)	278%
CCOC(=O)C1CCN(C(=O)CN2C(=O)c3ccccc3S2(=O)=O)CC1	13%	23%	203% (inactive)	166%
COc1ccc(C(=O)C(C)OC(=O)c2sc(C)nc2C)cc1 (configuration not stated)	12.6%	13.7%	349% (inactive)	113%
COc1ccccc1CNC(=O)CN(Cc1ccc(Cl)cc1)S(C)(=O)=O	25.3%	7.2%	127% (inactive)	441%
COc1ccccc1CNC(=O)c1ccc(N(C)S(=O)(=O)c2ccc(C)cc2)cc1	17.5%	5.4%	41.2% (active)	152%
Cc1ccc(S(=O)(=O)N(C)CC(=O)Nc2nc3ccccc3s2)cc1	30.7%	26.8%	351% (inactive)	371%

SMILES	double positive events (at 7.7 µM)	double positive events [1]	percent response (vesicle binding) [1]	percent response (vesicle binding) (response, at 7.7 µM)
CCCCn1c(N)c(N(CCOC)C(=O)c2c(CC)noc2C)c(=O)[nH]c1=O	8.2%	14.5%	132% (inactive)	298%
O=C(Nc1ccccc1)N1CCc2c([nH]c3ccccc23)C1C(F)(F)F (configuration not stated)	14%	38.4%	145% (inactive)	187%
Cc1cccc(NC(=O)C2CCN(S(=O)(=O)c3c(C)[nH]c(=O)[nH]c3=O)CC2)c1	9.4%	12.6%	434% (inactive)	330%
CC(NS(=O)(=O)c1ccc(Cl)c(Cl)c1)C(=O)OCC(=O)N1CCCCCC1 (configuration not stated)	27.5%	12.9%	182% (inactive)	284%
O=C(/C(=N\Nc1ccc(Br)cc1)Sc1nnnn1-c1ccccc1)c1ccccc1	9.1%	14.4%	176% (inactive)	308%
Cc1nnc(NC(=O)c2ccc(S(=O)(=O)N(C)c3ccccc3)cc2)s1	9.6%	37.9%	156% (inactive)	134%
COC(=O)[C@]1(C)N[C@H](CN(C)S(=O)(=O)c2ccc(OC(F)(F)F)cc2)[C@@H]2C(=O)N(C)C(=O)[C@@H]21	9.2%	26.1%	907% (inactive)	443%
COc1ccc(CNC(=O)COC(=O)CCN2C(=O)C3CC=CCC3C2=O)cc1OC (configuration not stated)	41.8%	29.1%	307% (inactive)	239%
CCOC(=O)C1CCN(C(=O)c2ccc(NC(=O)C3CCCO3)cc2)CC1 (configuration not stated)	27.3%	1.9%	21.8% (active)	
CSCCC(NC(=O)c1ccc(=O)n(C)n1)c1nc2ccccc2[nH]1 (configuration not stated)	14.9%	0.9%	42% (active)	254%
Cc1ccccc1N=C1SC(CC(=O)Nc2ccc3ccccc3c2)C(=O)N1Cc1ccccn1 (configuration not stated)	8.6%	25.6%	157% (inactive)	148%
C=CCN(c1ccc(Br)cc1C(=O)OC)S(C)(=O)=O	29.1%	2.3%	35.1% (active)	465%
COc1ccc(NC(=O)C2CCC(C(C)(C)C)CC2)cc1S(=O)(=O)N1CCCCC1 (configuration not stated)	17.3%	13.7%	203% (inactive)	135%
O=C(NCc1ccncc1)C(=O)NCC(c1ccco1)N1CCN(c2ccccc2F)CC1 (configuration not stated)	28.7%	13.3%	251% (inactive)	276%
Cc1ccc(NC(=O)COC(=O)c2c(-c3ccccc3)noc2C)c(C)c1	5.6%	14.4%	137% (inactive)	226%
COc1ccc([C@H]2CC(=O)C=C(/C=C/c3ccccc3)C2)cc1	19.1%	3.3%	36.9% (active)	286%
CCOc1ccccc1NC(=O)c1ccc(CN2CCc3ccccc3C2)cc1	11.5%	30%	739% (inactive)	110%
Cc1cc(F)ccc1S(=O)(=O)N1CCCOC1CNC(=O)C(=O)NC1CCCC1 (configuration not stated)	11.7%	9.3%	255% (inactive)	451%
CCOc1ccccc1NC(=O)C(OC(=O)c1ccccc1O)c1ccccc1 (configuration not stated)	6.9%	21.5%	190% (inactive)	189%
CC(=O)c1ccc(OCc2cc(C(=O)N3CCCCC3c3cccnc3)no2)cc1 (configuration not stated)	18.2%	21.2%	171% (inactive)	229%
COc1ccc([N+](=O)[O-])cc1NC(=O)C(C)Sc1nc(-c2ccccc2)cs1 (configuration not stated)	11.7%	22.6%	114% (inactive)	121%
